Consider 25 compounds from PubChem BioAssay (EPA / NIEHS).

The target in assay [1] is Type-1 angiotensin II receptor (Homo sapiens) (UniProt P30556). Nature of the assay: NVS_GPCR_hAT1: NovaScreen (NVS) G Protein-Coupled Receptor Assay for human Angiotensin II receptor type 1 (AT1) (AID 2283263). The essentials:
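Hits from a 25 uM duplicate screen (threshold e.g. 30% inhibition) were run in concentration-response with 50 uM top concentration. Displacement of specific radioligand from KAN-TS membrane preparations measured after 3 h by filter scintillation, DMSO as baseline.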

The target of assay [2] is human Adrenergic, Alpha 2c Receptor (Adra2C), ADRA2C (gene 152) (UniProt P18825). Description: NVS_GPCR_hAdra2C: NovaScreen (NVS) G Protein-Coupled Receptor Assay for human Adrenergic, Alpha 2c Receptor (Adra2C) (AID 2283259). An outline of the steps: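 Screened first in duplicate at 25 uM, with actives then run as concentration series. Membranes from Sf9 cells were exposed for 1 h, and displacement of radioligand was counted after filtration, using DMSO as baseline.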

Assay [3] addresses human Histamine 1 Receptor (H1), HRH1 (gene 3269) (UniProt P35367). Nature of the assay: NVS_GPCR_hH1: NovaScreen (NVS) G Protein-Coupled Receptor Assay for human Histamine 1 Receptor (H1) (AID 2283268). The essentials:
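Filter-based scintillation detection of radioligand binding to human H1, 1 h incubation; chemicals screened in duplicate at 25 uM, then concentration-response; signal loss relative to DMSO taken as activity.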

The target in assay [4] is D(1A) dopamine receptor (Homo sapiens) (UniProt P21728). Description: NVS_GPCR_hDRD1: NovaScreen (NVS) G Protein-Coupled Receptor Assay for human Dopamine Receptor D1 (DRD1) (AID 2283269). The protocol: NVS_GPCR_hDRD1 is a biochemical, single-readout assay that uses extracted gene-proteins from HEK293 in a cell-free assay. Measurements were taken 1 hour after chemical dosing in a 96-well plate.NVS_GPCR_hDRD1 is one of one assay component(s) measured or calculated from the NVS_GPCR_hDRD1 assay. It is designed to make measurements of radioligand binding, a form of binding reporter, as detected with scintillation counting signals by Filter-based radiodetection technology.Data from the assay component NVS_GPCR_hDRD1 was analyzed into 1 assay endpoint. This assay endpoint, NVS_GPCR_hDRD1, was analyzed in the positive analysis fitting direction relative to DMSO as the negative control and baseline of activity. Using a type of binding reporter, loss-of-signal activity can be used to understand changes in the binding as they relate to the gene DRD1. Furthermore, this assay endpoint can be referred to as a primary readout, because the performed assay has only produced 1 assay endpoint. To generalize the intended target to other relatable targets, this assay endpoint is annotated to the gpcr intended target family, where the subfamily is rhodopsin-like receptor.
Binding assays used specific radioligands (tritiated, iodinated) with non-radioactive competitive displacement ligands in agonist or antagonist protocols (as indicated) and various reference compounds and inhibitors to titrate specific binding to receptors and transporters. Most enzyme assays (CYPs, kinases, phosphatases, proteases, HDACs) used recombinant protein and specific substrates (fluorescence mostly, some colorimetric and radioactive) and inhibitors, followed by a biochemical separation of substrate and product. All assays for the biochemical HTS were initially run in duplicate at a single concentration (10 uM for CYP450 assays and 25 uM for all others). […] Each assay was run with positive and negative controls, and concurrent controls on every plate. The follow-up (secondary) screen tested active chemical-pairs in concentration series, as well as a few additional assays not tested in the primary screen, some selected negative inactives, and several cases re-run in the concentration series for confirmatory purposes.

Assay [5] deals with human Adrenergic, Beta 1 Receptor (Adrb1), ADRB1 (gene 153) (UniProt P08588). Nature of the assay: NVS_GPCR_hAdrb1: NovaScreen (NVS) G Protein-Coupled Receptor Assay for human Adrenergic, Beta 1 Receptor (Adrb1) (AID 2283258). The essentials:
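Membranes/protein extracted from human neuroepithelioma cells, radioligand competition binding read by filtration and scintillation 2 h post-dose. Single 25 uM duplicate screen, then concentration-response follow-up; DMSO as negative control.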

Assay [6] concerns the target Muscarinic acetylcholine receptor M1 (Homo sapiens) (UniProt P11229). Description: NVS_GPCR_hM1: NovaScreen (NVS) G Protein-Coupled Receptor Assay for human Muscarinic, M1 Receptor (AID 2283270). An outline of the steps:
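Actives from a duplicate 25 uM single-point screen were retested in concentration series. Binding measured as displacement of a radioligand from CHO-derived receptor preparation, 1 h incubation, filtration and scintillation counting, analysed as signal loss against DMSO.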

In assay [7] the target is human Adrenergic, Beta 3 Receptor (Adrb3), ADRB3 (gene 155) (UniProt P13945). Description: NVS_GPCR_hAdrb3: NovaScreen (NVS) G Protein-Coupled Receptor Assay for human Adrenergic, Beta 3 Receptor (Adrb3) (AID 2283262). The essentials:
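A cell-free filter binding assay read by scintillation counting, with displacement of a specific radioligand measured after 1 hour. The receptor source was SK-N-MC extracts (cells pretreated with isoproterenol and 8-bromo-cAMP). Compounds were first tested at 25 uM in duplicate and then in concentration series.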

In assay [8] the target is Beta-2 adrenergic receptor (Homo sapiens) (UniProt P07550). Description: NVS_GPCR_hAdrb2: NovaScreen (NVS) G Protein-Coupled Receptor Assay for human Adrenergic, Beta 2 Receptor (Adrb2) (AID 2283261). The essentials:
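Compounds screened in duplicate at 25 uM, then actives in concentration series. Human beta-2 receptor from CHO material, cell-free; radioligand displacement after 1 h measured by filtration and scintillation against DMSO baseline.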

The target of assay [9] is human Dopamine Receptor D4.4 (DRD4.4), DRD4 (gene 1815) (UniProt P21917). Nature of the assay: NVS_GPCR_hDRD4.4: NovaScreen (NVS) G Protein-Coupled Receptor Assay for human Dopamine Receptor D4.4 (DRD4.4) (AID 2283264). The essentials: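 Filter-binding assay with a tritiated or iodinated ligand, cell-free receptor prepared from CHO, 1 hour. Loss of bound radioactivity versus DMSO; single 25 uM duplicate screen, then concentration-response for actives.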

Assay [10] deals with human Dopamine Receptor D2 (DRD2), DRD2 (gene 1813) (UniProt P14416). Nature of the assay: NVS_GPCR_hDRD2s: NovaScreen (NVS) G Protein-Coupled Receptor Assay for human Dopamine Receptor D2 (DRD2) (AID 2283266). The essentials:
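Test compound (25 uM, duplicate in the primary screen; concentration series at follow-up) competed with radioligand for human DRD2 in CHO-derived membrane protein. Filter-based scintillation counting was done 1.5 hours after dosing, with loss of signal analysed against DMSO.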

Records with an inconclusive call do not appear. Active and inactive are the calls of the source. Rule for the calls: active = hit-call score of the fitted dose curve at least 0.9, where 1 is the maximum; inconclusive = response in the unintended direction; inactive = score below 0.9.

Chain of Type-1 angiotensin II receptor (Homo sapiens) (P30556 whole entry, looked up): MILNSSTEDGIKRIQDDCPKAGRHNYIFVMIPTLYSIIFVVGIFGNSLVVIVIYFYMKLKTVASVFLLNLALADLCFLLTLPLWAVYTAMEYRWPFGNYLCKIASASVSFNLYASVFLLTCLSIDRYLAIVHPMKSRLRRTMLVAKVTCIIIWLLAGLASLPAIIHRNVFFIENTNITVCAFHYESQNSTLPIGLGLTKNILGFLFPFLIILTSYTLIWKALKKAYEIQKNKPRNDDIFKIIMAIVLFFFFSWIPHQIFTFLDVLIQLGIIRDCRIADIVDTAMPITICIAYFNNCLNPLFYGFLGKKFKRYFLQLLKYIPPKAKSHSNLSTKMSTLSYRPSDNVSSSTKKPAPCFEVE
Chain of human Histamine 1 Receptor (H1), HRH1 (gene 3269) (P35367 whole entry, looked up): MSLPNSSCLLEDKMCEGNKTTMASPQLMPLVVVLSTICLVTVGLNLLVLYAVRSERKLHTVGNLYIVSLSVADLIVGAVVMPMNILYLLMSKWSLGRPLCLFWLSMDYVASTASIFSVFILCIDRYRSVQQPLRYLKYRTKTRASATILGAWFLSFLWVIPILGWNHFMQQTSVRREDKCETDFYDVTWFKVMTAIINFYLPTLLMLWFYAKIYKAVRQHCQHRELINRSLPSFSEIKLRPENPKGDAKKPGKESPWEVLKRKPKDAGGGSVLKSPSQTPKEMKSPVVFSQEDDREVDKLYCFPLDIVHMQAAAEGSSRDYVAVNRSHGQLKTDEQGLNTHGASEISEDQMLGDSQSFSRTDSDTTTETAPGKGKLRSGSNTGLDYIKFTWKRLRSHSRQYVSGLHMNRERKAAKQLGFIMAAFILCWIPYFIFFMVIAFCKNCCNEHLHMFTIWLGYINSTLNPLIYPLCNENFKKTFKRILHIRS
Chain of human Adrenergic, Beta 3 Receptor (Adrb3), ADRB3 (gene 155) (P13945 whole entry, looked up): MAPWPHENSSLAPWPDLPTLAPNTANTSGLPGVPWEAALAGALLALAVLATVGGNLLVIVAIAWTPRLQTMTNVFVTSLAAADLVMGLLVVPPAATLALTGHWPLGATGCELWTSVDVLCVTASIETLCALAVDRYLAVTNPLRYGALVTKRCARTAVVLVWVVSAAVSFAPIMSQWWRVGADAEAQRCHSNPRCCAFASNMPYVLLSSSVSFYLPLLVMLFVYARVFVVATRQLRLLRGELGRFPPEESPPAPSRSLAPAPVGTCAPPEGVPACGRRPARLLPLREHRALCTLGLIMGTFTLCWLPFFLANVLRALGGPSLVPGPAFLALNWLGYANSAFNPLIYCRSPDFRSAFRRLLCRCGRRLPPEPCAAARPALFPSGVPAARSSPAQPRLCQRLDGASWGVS
Chain of Muscarinic acetylcholine receptor M1 (Homo sapiens) (P11229 whole entry, looked up): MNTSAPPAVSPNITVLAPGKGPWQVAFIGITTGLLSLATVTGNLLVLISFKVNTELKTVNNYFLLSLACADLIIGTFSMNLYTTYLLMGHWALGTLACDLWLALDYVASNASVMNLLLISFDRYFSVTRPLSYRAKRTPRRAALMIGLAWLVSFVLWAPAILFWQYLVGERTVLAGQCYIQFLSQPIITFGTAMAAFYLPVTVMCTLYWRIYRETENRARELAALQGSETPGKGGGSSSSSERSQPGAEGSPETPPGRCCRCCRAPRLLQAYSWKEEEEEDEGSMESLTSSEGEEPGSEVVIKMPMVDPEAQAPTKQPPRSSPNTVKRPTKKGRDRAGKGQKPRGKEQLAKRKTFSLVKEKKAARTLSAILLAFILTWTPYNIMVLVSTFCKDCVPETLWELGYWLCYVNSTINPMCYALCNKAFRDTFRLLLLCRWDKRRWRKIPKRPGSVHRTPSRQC
Chain of human Adrenergic, Alpha 2c Receptor (Adra2C), ADRA2C (gene 152) (P18825 whole entry, looked up): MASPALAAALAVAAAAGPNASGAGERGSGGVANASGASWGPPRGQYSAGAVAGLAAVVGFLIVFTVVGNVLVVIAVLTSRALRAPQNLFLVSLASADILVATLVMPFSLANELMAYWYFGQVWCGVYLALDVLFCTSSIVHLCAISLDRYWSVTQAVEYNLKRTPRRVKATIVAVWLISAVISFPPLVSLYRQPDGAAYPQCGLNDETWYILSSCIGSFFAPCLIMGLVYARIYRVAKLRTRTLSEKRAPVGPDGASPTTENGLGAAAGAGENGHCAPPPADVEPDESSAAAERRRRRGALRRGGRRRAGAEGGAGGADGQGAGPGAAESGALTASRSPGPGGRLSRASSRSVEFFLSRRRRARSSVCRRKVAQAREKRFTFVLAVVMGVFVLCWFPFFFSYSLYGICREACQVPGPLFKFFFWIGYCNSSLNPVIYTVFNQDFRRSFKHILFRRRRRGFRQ
Chain of Beta-2 adrenergic receptor (Homo sapiens) (P07550 whole entry, looked up): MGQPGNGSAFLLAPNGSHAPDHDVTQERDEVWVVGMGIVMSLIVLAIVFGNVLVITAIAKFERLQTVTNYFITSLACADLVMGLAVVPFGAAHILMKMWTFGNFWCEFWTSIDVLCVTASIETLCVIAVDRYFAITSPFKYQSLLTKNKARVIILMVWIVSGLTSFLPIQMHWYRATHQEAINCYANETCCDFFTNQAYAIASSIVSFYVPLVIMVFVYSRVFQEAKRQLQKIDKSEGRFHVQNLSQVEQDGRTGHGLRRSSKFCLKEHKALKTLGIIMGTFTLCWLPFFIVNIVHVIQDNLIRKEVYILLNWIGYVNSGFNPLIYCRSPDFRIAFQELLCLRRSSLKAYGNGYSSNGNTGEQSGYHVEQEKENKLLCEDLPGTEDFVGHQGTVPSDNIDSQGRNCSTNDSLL
Chain of human Dopamine Receptor D2 (DRD2), DRD2 (gene 1813) (P14416 whole entry, looked up): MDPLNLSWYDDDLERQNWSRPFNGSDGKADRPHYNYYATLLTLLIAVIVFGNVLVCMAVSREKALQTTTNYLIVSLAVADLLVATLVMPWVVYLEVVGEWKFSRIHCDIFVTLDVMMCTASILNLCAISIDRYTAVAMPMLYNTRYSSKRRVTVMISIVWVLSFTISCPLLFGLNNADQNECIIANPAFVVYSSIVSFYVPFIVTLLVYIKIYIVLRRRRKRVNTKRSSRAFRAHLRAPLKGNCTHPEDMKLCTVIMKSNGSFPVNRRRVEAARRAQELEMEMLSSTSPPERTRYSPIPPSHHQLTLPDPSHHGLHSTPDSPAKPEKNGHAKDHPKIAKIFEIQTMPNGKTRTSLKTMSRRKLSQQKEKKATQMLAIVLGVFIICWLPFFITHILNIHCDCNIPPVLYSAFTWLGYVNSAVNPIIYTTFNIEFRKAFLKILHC
Chain of D(1A) dopamine receptor (Homo sapiens) (P21728 whole entry, looked up): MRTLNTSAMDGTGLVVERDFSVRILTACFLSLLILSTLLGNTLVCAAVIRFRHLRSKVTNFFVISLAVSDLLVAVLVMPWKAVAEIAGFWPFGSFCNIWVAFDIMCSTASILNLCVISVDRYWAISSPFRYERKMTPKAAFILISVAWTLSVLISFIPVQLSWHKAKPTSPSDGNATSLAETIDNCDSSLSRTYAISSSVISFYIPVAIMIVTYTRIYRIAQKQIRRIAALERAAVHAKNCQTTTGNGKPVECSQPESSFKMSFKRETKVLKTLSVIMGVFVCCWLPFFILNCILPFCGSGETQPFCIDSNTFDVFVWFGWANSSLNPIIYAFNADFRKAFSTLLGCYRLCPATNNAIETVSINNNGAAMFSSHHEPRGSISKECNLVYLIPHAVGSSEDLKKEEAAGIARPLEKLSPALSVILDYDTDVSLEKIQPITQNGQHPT
Chain of human Dopamine Receptor D4.4 (DRD4.4), DRD4 (gene 1815) (P21917 whole entry, looked up): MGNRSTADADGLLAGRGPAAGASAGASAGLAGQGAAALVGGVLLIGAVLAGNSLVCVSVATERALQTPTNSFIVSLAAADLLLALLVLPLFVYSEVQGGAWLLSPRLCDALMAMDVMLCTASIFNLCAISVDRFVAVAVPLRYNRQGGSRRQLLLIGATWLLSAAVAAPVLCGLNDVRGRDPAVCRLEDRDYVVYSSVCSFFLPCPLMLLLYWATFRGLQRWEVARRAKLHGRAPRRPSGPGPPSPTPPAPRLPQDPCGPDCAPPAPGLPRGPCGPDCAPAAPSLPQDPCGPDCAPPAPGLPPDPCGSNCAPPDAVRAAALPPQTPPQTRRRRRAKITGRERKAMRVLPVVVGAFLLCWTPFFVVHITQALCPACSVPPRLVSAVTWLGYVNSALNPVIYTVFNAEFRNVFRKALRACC
Chain of human Adrenergic, Beta 1 Receptor (Adrb1), ADRB1 (gene 153) (P08588 whole entry, looked up): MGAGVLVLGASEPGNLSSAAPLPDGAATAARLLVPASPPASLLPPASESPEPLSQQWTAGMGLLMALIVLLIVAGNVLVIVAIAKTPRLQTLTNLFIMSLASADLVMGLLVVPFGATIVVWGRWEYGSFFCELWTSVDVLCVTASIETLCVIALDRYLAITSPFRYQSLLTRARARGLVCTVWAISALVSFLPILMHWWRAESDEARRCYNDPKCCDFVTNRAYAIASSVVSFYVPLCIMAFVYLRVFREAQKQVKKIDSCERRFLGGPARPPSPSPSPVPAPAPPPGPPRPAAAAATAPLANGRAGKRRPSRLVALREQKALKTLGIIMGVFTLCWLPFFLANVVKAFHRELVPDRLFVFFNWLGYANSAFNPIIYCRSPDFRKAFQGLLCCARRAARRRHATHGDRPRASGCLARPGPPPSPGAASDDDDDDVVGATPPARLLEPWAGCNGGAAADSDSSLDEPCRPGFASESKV

As for `CC1(C)C(C=C(Cl)Cl)C1C(=O)OC(C#N)c1cccc(Oc2ccccc2)c1` (configuration not stated), in assay [1], the compound was classed as inactive.

With `CC1(C)CON(Cc2ccccc2Cl)C1=O`, the call in assay [2] was inactive.

On to `CCOP(=O)(OCC)Oc1nc(Cl)c(Cl)cc1Cl`, for which the compound was called inactive in [3] and in [4].

As to `COC(=O)N(C(=O)N1CO[C@@]2(C(=O)OC)Cc3cc(Cl)ccc3C2=N1)c1ccc(OC(F)(F)F)cc1`, the call in assay [1] was inactive.

With `CC(C)Nc1nc(Cl)nc(NC(C)C)n1`, in [5], the AC50 was 6.34 µM (active).

On to `CCCCC(C#N)(Cn1cncn1)c1ccc(Cl)cc1` (configuration not stated), for which the AC50 in assay [6] is 5.56 µM (active).

For the compound `CC(C)Oc1cccc(NC(=O)c2ccccc2C(F)(F)F)c1`, the result in [7] was inactive.

For `N#Cc1c[nH]cc1-c1cccc2c1OC(F)(F)O2`, the compound was called inactive in assay [8], in [9] and in [6].

`COP(=S)(OC)SCn1nnc2ccccc2c1=O`: the compound was called inactive in assay [8] and in assay [3].

For `O=C1C2CC=CCC2C(=O)N1SC(Cl)(Cl)Cl` (configuration not stated), the results for the AC50 in assay [1], in assay [10] and in assay [4] were 13.4 µM (active), 25 µM (active) and 9.65 µM (active), respectively.

In the case of `COC(=O)NS(=O)(=O)c1ccc(N)cc1`, the outcome in assay [8] and in assay [6] was inactive.

Take `CCOc1cc(C(C)(C)C)ccc1C1COC(c2c(F)cccc2F)=N1` (configuration not stated): the compound was classed as inactive in assay [4].

As for `CCCN(CC)CC1COC2(CCC(C(C)(C)C)CC2)O1` (configuration not stated), the half-maximal activity concentration (AC50) was 7.95 µM (active) in assay [9] and 4.97 µM (active) in [6]. Besides, the call in assay [10] was inactive.

`Nc1c(Cl)c(F)nc(OCC(=O)O)c1Cl`: in assay [2], the result was inactive.

As for `CN=C=S`, in [8], the result was inactive.

With `Cc1ccc(N=CN(C)C=Nc2ccc(C)cc2C)c(C)c1`, the compound was called inactive in [4].

Consider `Cn1c(-c2ccccc2)cc(-c2ccccc2)[n+]1C`, for which the values for the concentration at half-maximal activity (AC50) in assay [2] and in [6] were 3.74 µM (active) and 2.84 µM (active), respectively.

As to `Nc1c(Cl)c(Cl)nc(C(=O)O)c1Cl`, the compound was called inactive in assay [8].

Turning to `OC(c1ccc(Cl)cc1)(c1ccc(Cl)cc1)C(Cl)(Cl)Cl`, the call in [10] was inactive.

As to `O=c1n(Cl)c(=O)n(Cl)c(=O)n1Cl`, in assay [6], the call was inactive.

Take `Clc1nc(Cl)nc(Nc2ccccc2Cl)n1`: in assay [3], the compound was classed as inactive.

With `O=C(O)c1c(Cl)ccc2cc(Cl)cnc12`, in [7], the call was inactive.

As for `CCC(C)n1c(=O)[nH]c(C)c(Br)c1=O` (configuration not stated), in [3], the outcome was inactive.

For the compound `CN/C(=N\[N+](=O)[O-])NCc1cnc(Cl)s1`, the result in [7] was inactive.

As for `CC(C)=CC1C(C(=O)OCc2coc(Cc3ccccc3)c2)C1(C)C` (configuration not stated), the results for the half-maximal activity concentration (AC50) in assay [5], in assay [2] and in [4] were 25 µM (active), 25 µM (active) and 11.5 µM (active), respectively.
